# Measured values from the supplement of paper PMC9694430.
# How the values were obtained:
# Assay in all cases: thermal shift delta Tm vs DMSO control; higher = stronger stabilization (binding)
# Conditions in all cases: 12.5 µM; protein concentration 2 µM
# LOC_OS04G57630-cb004 = test system: LOC_OS04G57630-cb004
# In short: (§1)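 Thermal shift values come from differential scanning fluorimetry on purified rice kinase domains made in E. coli, with melting temperatures obtained from Boltzmann fits. Samples of 19.5 μl held 2 μM kinase, 100 mM potassium phosphate pH 7.5, 150 mM NaCl, 10% glycerol, 5 × SYPRO Orange and compound in DMSO, and were heated from 25°C to 95°C at 0.05°C/s. Each shift is a triplicate mean relative to the DMSO-only protein sample.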
# LOC_OS05G07850-cb002 = test system: LOC_OS05G07850-cb002
# In short: as §1
# LOC_OS05G16824-cb004 = test system: LOC_OS05G16824-cb004
# In short: as §1
# LOC_OS05G28520-cb001 = test system: LOC_OS05G28520-cb001
# In short: as §1
# LOC_OS05G30820-cb001 = test system: LOC_OS05G30820-cb001
# In short: as §1
# LOC_OS05G43570-cb004 = test system: LOC_OS05G43570-cb004
# In short: as §1
# LOC_OS06G16330-cb003 = test system: LOC_OS06G16330-cb003
# In short: as §1
# LOC_OS06G22820-cb001 = test system: T1, LOC_OS06G22820-cb001
# T1 sequence (whole entry): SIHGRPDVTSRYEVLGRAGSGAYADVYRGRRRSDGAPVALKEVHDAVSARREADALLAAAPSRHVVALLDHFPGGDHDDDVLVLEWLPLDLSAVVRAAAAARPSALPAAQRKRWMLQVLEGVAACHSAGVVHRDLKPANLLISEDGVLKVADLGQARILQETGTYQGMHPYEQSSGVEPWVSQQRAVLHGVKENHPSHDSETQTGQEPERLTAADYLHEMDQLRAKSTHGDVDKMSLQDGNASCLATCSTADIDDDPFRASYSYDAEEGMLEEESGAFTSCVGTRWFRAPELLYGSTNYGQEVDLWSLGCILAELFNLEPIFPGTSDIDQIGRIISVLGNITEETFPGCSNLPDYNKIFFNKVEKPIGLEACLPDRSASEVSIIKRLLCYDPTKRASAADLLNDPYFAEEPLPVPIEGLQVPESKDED
# In short: as §1
# LOC_OS07G06570-cb004 = test system: LOC_OS07G06570-cb004
# In short: as §1
# LOC_OS07G07230-cb001 = test system: LOC_OS07G07230-cb001
# In short: as §1
# 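Further: purified Escherichia coli-expressed rice kinase domain construct.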
# LOC_OS06G16330-cb003, sequence (as listed by the source): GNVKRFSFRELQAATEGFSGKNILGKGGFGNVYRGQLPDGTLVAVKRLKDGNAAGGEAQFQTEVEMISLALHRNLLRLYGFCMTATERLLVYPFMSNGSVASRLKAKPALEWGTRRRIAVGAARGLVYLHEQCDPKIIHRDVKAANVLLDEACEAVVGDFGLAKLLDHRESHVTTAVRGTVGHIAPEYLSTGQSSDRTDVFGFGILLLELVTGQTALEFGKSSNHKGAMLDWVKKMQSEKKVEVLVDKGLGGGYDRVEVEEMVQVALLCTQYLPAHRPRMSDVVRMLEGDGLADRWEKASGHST
SMILES,thermal shift delta Tm (LOC_OS04G57630-cb004),thermal shift delta Tm (LOC_OS05G07850-cb002),thermal shift delta Tm (LOC_OS05G16824-cb004),thermal shift delta Tm (LOC_OS05G28520-cb001),thermal shift delta Tm (LOC_OS05G30820-cb001),thermal shift delta Tm (LOC_OS05G43570-cb004),thermal shift delta Tm (LOC_OS06G16330-cb003),thermal shift delta Tm (LOC_OS06G22820-cb001),thermal shift delta Tm (LOC_OS07G06570-cb004),thermal shift delta Tm (LOC_OS07G07230-cb001)
O=C(O)[C@]1(Cc2cccc(Nc3nccs3)n2)CC[C@@H](Oc2cccc(Cl)c2F)CC1,1.26 °C,13 °C,2.5 °C,0.88 °C,4.08 °C,0.24 °C,20.6 °C,0.38 °C,0.16 °C,-1.36 °C
Cc1cc(Nc2cc(N)ncn2)c(=O)n2c1C(=O)NC21CCCCC1,0.21 °C,5.64 °C,1.99 °C,-0.15 °C,0.03 °C,0.05 °C,0.4 °C,0.25 °C,0.6 °C,0.71 °C
O=C(O)c1ccc(Nc2ncc3c(n2)-c2ccc(Cl)cc2C(c2c(F)cccc2F)=NC3)cc1,-0.29 °C,4.66 °C,-1.88 °C,0.62 °C,0.22 °C,0.24 °C,-0.12 °C,0.97 °C,0.4 °C,0.33 °C
C1=N/C2=N/c3ccc(OCCN4CCCC4)c(c3)COC/C=C/COCc3cccc(c3)C(=C1)N2 [Pacritinib (SB1518)],4.36 °C,12.8 °C,7.5 °C,3.33 °C,0.55 °C,0.68 °C,10.1 °C,0.41 °C,1.64 °C,0.85 °C
CNC(=O)c1cc(Oc2ccc(NC(=O)Nc3cc(C(C)(C)C)nn3-c3ccc4ncccc4c3)c(F)c2)ccn1 [Rebastinib (DCC-2036)],10.4 °C,14.3 °C,0.76 °C,0.81 °C,1.05 °C,0.62 °C,10 °C,0.59 °C,0.44 °C,-0.15 °C
CCCCNc1ncc2c(-c3ccc(CN4CCN(C)CC4)cc3)cn([C@H]3CC[C@H](O)CC3)c2n1,6.55 °C,11.9 °C,15.5 °C,0.68 °C,1.96 °C,0.44 °C,13.5 °C,0.17 °C,0.92 °C,-0.01 °C
Nc1nccc(Oc2ccc(NC(=O)c3c[nH]cc(-c4ccc(F)cc4)c3=O)cc2F)c1Cl,1.51 °C,14.9 °C,-0.78 °C,0.3 °C,0.92 °C,1.01 °C,6.76 °C,0.86 °C,0.57 °C,0.36 °C
CCn1c(N)c(C(=O)NC)c(=O)c2ccc(C#CC(C)(O)COC)nc21 (stereo not given),0.45 °C,5.21 °C,3.79 °C,0.37 °C,0.73 °C,0.13 °C,0.51 °C,0.3 °C,1.2 °C,-0.09 °C
CN1CCC(COc2cnc(-c3cccc(Cn4nc(-c5cccc(C#N)c5)ccc4=O)c3)nc2)CC1,0.46 °C,0.61 °C,-1.27 °C,0.69 °C,0.42 °C,0.46 °C,0.55 °C,0.49 °C,1.28 °C,0.18 °C
COc1cccc(-n2c(=O)[nH]c3cc(Cl)n(-c4ccc(-c5cccc(OC)c5O)cc4)c3c2=O)c1,0.32 °C,-0.83 °C,-0.73 °C,0.37 °C,0.41 °C,0.59 °C,-0.14 °C,0.65 °C,1.02 °C,0.5 °C
CC(C)NC[C@@H](C(=O)N1CCN(c2ncnc3c2[C@H](C)C[C@H]3O)CC1)c1ccc(Cl)cc1 [Ipatasertib (GDC-0068)],-0.05 °C,0.18 °C,-3.22 °C,0.5 °C,0.46 °C,0.17 °C,-0.53 °C,0.38 °C,1.25 °C,0.21 °C
COc1ccc(S(=O)(=O)N(CCO)c2ccccc2CN(C)C/C=C/c2ccc(Cl)cc2)cc1 [KN-93 Phosphate],0.49 °C,0.97 °C,1.97 °C,0.31 °C,0.17 °C,0.27 °C,-0.14 °C,0.35 °C,1.18 °C,0.21 °C
CCCCOc1c(C(=O)c2c(F)cc(C)cc2F)c[nH]c2nncc1-2,0.1 °C,5.8 °C,-1.11 °C,-0.07 °C,0.47 °C,0.9 °C,0.88 °C,1.75 °C,0.61 °C,-0.1 °C
CC(C)(CCCCCC(O)CCCCCC(C)(C)C(=O)O)C(=O)O,0.04 °C,0.87 °C,0.14 °C,0.47 °C,0.38 °C,0.54 °C,-0.14 °C,0.48 °C,0.64 °C,-0.4 °C
COc1cccc(-c2cc(=O)c3ccccc3o2)c1N,-0.72 °C,0.19 °C,-2.84 °C,0.24 °C,0.41 °C,0.15 °C,-0.2 °C,0.44 °C,0.29 °C,0.35 °C
C#Cc1cccc(Nc2ncnc3cc4c(cc23)OCCOCCOCCO4)c1 [Icotinib],1.01 °C,8.46 °C,-0.7 °C,0.87 °C,0.31 °C,0.43 °C,3.06 °C,0.81 °C,1 °C,0.07 °C
O=C(c1ccc(Nc2nccc(-c3cc4ccccc4s3)n2)cc1)N1CCC(N2CCCC2)CC1 [IKK-16 (IKK Inhibitor VII)],5.63 °C,15.2 °C,7.99 °C,1.89 °C,0.77 °C,-0.31 °C,9.02 °C,0.14 °C,0.72 °C,0.03 °C
